Reference: PubChem BioAssay (Tox21)
Inconclusive results are not listed. Entries that show only a call come without a potency. Unmarked numbers belong to inactive results. Activity calls are given as the source filed them. Calls follow the shape of the full dose curve.

Molecular target: Beta-2 adrenergic receptor (Homo sapiens) (UniProt P07550)
Assay: Adrenergic beta2 receptor (ADRB2) small molecule agonists, cell-based qHTS assay (AID 1963593);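 also: CHO cells stably overexpressing human ADRB2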
Outline: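 CHO cells stably over-expressing ADRB2 were plated overnight at 37C, then dosed with compounds plus a stimulation mix containing 100uM IBMX and 25uM Ro-20-1724 for 0.5hr at room temperature. cAMP was measured by HTRF competition, 1hr.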

Beta-2 adrenergic receptor (Homo sapiens), sequence (P07550 whole entry, looked up): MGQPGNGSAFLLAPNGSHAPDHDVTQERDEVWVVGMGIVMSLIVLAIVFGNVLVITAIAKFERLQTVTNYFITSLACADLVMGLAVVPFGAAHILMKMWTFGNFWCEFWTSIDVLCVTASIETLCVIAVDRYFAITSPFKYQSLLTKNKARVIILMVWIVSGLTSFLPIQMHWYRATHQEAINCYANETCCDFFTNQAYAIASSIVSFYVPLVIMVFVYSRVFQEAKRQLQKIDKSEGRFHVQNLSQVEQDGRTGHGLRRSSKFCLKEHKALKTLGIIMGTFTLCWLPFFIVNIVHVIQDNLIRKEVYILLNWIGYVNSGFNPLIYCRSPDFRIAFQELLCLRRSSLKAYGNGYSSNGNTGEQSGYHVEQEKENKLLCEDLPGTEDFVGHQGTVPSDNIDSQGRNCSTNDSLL

Structure (SMILES)	Potency	activation
Brc1ccc(Oc2cc(Br)c(Br)cc2Br)c(Br)c1	inactive	–
CCCN(CCC)c1c([N+](=O)[O-])cc(C(C)C)cc1[N+](=O)[O-]	inactive	–
O=[N+]([O-])c1cc([As](=O)(O)O)ccc1O	inactive	–
O=C(O)c1nn(Cc2ccc(Cl)cc2Cl)c2ccccc12	inactive	–
CCCCCCCCCCCCBr	inactive	–
Nc1cc(Cl)cc(C(=O)O)c1Cl	inactive	–
C[C@]12CCC(=O)C=C1CC[C@@H]1[C@@H]2CC[C@]2(C)C(=O)CC[C@@H]12	inactive	–
BrC(Br)Br	inactive	–
CNC(=S)S	inactive	–
CNC(=O)Oc1c(C(C)(C)C)cc(C)cc1C(C)(C)C	inactive	–
C=C(Cl)CCl	inactive	–
CN(C)C(=O)Nc1cccc(C(F)(F)F)c1	inactive	–
CCCCNC(=O)n1c(NC(=O)OC)nc2ccccc21	inactive	–
C#CCO	inactive	–
N[C@@H](Cc1ccc(N(CCCl)CCCl)cc1)C(=O)O	inactive	–
CC(C)=CCN1CC[C@@]2(C)c3cc(O)ccc3C[C@@H]1[C@@H]2C	inactive	–
Brc1c(Br)c(Br)c(Oc2c(Br)c(Br)c(Br)c(Br)c2Br)c(Br)c1Br	–	-14.9% [at 19 µM]
Cc1cc(Cl)ccc1N=CN(C)C	inactive	–
CNC(=O)Oc1cccc2ccccc12	inactive	–
CO[C@@H]1[C@H](OC(=O)NC(=O)CCl)CC[C@]2(CO2)[C@H]1[C@@]1(C)O[C@@H]1CC=C(C)C	–	4.33% [at 19 µM]
CC(C)C1(C)N=C(c2ncccc2C(=O)O)NC1=O (centres undefined)	inactive	–
ClC1=C(Cl)[C@]2(Cl)[C@@H]3[C@@H](Cl)[C@H](Cl)C[C@@H]3[C@@]1(Cl)C2(Cl)Cl	inactive	–
N#CCCC#N	inactive	–

Structure (SMILES)	Potency	activation
C=C(C)C#N	inactive	–
CC(C)CCCCCCOC(=O)c1ccccc1C(=O)OCCCCCCC(C)C	inactive	–
COC(=O)c1cncn1C(C)c1ccccc1 (centres undefined)	inactive	–
O=C1C=CC(=O)C=C1	inactive	–
CC(Br)C(=O)O (centres undefined)	inactive	–
OCCCl	inactive	–
CCNc1nc(Cl)nc(NC(C)C)n1	inactive	–
CCC[N+](=O)[O-]	inactive	–
c1ccc(-c2cccc(-c3ccccc3)c2)cc1	inactive	–
CCOP(=O)(OCC)OCC	inactive	–
CCN(CC)C(=O)C(C)Oc1cccc2ccccc12 (centres undefined)	inactive	–
ClC(Cl)(Cl)Br	inactive	–
COc1ccc(O)c(C(C)(C)C)c1	inactive	–
CC(C)CCCCCOC(=O)c1ccccc1C(=O)OCCCCCC(C)C	inactive	–
C=CC(=O)OCCCCCC(C)C	inactive	–
CC(C)(C)C(O)(CCc1ccc(Cl)cc1)Cn1cncn1 (centres undefined)	inactive	–
O=c1oc2ccccc2c(O)c1C(CC(O)c1ccc(-c2ccc(Br)cc2)cc1)c1ccccc1 (centres undefined)	inactive	–
CC(C)NC(=O)N1CC(=O)N(c2cc(Cl)cc(Cl)c2)C1=O	inactive	–
c1ccc(-c2ccccc2)cc1	inactive	–
CC(C)(O)C#N	inactive	–
COc1ccc(C(CN(C)C)C2(O)CCCCC2)cc1 (centres undefined)	inactive	–
CCC(C)n1c(=O)[nH]c(C)c(Br)c1=O (centres undefined)	inactive	–
C(=NC1CCCCC1)=NC1CCCCC1	inactive	–

Structure (SMILES)	Potency	activation
CCCCN(CCCC)N=O	inactive	–
CC[N+]1(CC)CCC(OC(=O)C(O)(c2ccccc2)c2ccccc2)C1 (centres undefined)	inactive	–
N#CCCCl	inactive	–
CC1=C2[C@H]3OC(=O)[C@@H](C)[C@@H]3CC[C@@]2(C)C=CC1=O	inactive	–
CCCCC(CC)C(=O)Cl (centres undefined)	inactive	–
CN(C)P(=O)(N(C)C)N(C)C	inactive	–
COc1ccc2c3c1O[C@H]1[C@@H](O)C=C[C@H]4[C@@H](C2)N(C)CC[C@@]341	inactive	–
N#Cc1ccncc1	inactive	–
CCCC[N+]1(C)CCCC1 (tested in a mixture with another compound)	inactive	–
CCC(C)(C#N)N=NC(C)(C#N)CC (centres undefined)	inactive	–
N#CC(c1ccccc1)c1ccccc1	inactive	–
Cl/C=C/Cl	inactive	–
O=C(CBr)c1ccc(O)cc1	inactive	–
O=C(O)C1C2CCC(O2)C1C(=O)O (centres undefined)	inactive	–
CCC[CH2][Sn]([Cl])([Cl])[CH2]CCC	inactive	–
Oc1ccccc1Cl	inactive	–
CCOC(=O)CC(SP(=S)(OC)OC)C(=O)OCC (centres undefined)	inactive	–
CC1(C)CC(=O)CC(C)(C)N1[O]	inactive	–
C1=Cc2cccc3cccc1c23	inactive	–
C=CCOC(N)=O	inactive	–
O=S(=O)(c1ccc(O)cc1)c1ccc(O)cc1	inactive	–
COP(=S)(OC)Oc1ccc(SC)c(C)c1	inactive	–
CCOP(=S)(OCC)Oc1cc(C)nc(C(C)C)n1	inactive	–
